# Measurements published in PubChem BioAssay AID720697 (Broad Institute, 2013).
# Potency and affinity values are given separately. Records with an inconclusive call do not appear. Where a call stands in place of a potency, no number is given. Calls of active or inactive are those of the source.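 Rule for the calls: active = signal loss with fitted half-maximal concentration at or below twice the top valid tested dose in every test run; inconclusive = runs disagree, flat 30 to 70% signal loss, or poor fit; inactive = all runs flat, opposite direction, or potency beyond limit.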
# Experiment: general mammalian cell viability loss – inhibitor set, cherry-pick, set 2, cytotoxicity control for miR-122 modulator project, dose response (AID 720697)
row,Compound,outcome
1,CCCNC(=O)N1[C@@H]2CN(C(=O)c3ccccc3)c3ccccc3[C@@H]2[C@@H]1CO,inactive
2,CCCC#Cc1ccc2c(c1)O[C@H](CN(C)C(=O)COC)[C@H](C)CN([C@@H](C)CO)S2(=O)=O,inactive
3,COc1ccc(CN2CCN(Cc3cccn3-c3ncccn3)CC2CCO)c(C)c1C (configuration not stated),inactive
4,C[C@@H]1CN([C@H](C)CO)S(=O)(=O)c2ccc(C3=CCCC3)cc2O[C@@H]1CN(C)C(=O)Cc1ccncc1,inactive
5,O=C(Nc1ccccc1F)N1C[C@H]2[C@@H](c3ccccc31)[C@@H](CO)N2C(=O)C1CC1,inactive
6,O=C(C1CC1)N(CCN(C(=O)C1CC1)c1ccccc1)c1ccccc1,inactive
7,COc1cccc(C(=O)Nc2ccc3c(c2)C(=O)N(C)[C@@H]2CC[C@@H](CC(=O)NCc4ccc(F)cc4)O[C@@H]2CO3)c1,inactive
8,COC(=O)C[C@H]1CC[C@H]2[C@@H](COc3ccc(NC(=O)Nc4c(C)noc4C)cc3C(=O)N2C)O1,inactive
9,OC[C@H]1[C@@H](c2ccccc2)[C@H](CNCC2CCC2)N1CC1CC1,inactive
10,CC(C)C(=O)Nc1ccc2c(c1)C(=O)N(C)[C@@H]1CC[C@@H](CC(=O)NCC3CC3)O[C@H]1CO2,inactive
11,CN1C(=O)c2cc(NS(=O)(=O)c3ccc(Cl)cc3)ccc2OC[C@@H]2O[C@H](CC(=O)N3CCc4ccccc4C3)CC[C@H]21,inactive
12,CNC(=O)C[C@@H]1CC[C@@H]2[C@@H](COc3ccc(NC(=O)NC(C)C)cc3C(=O)N2C)O1,inactive
13,COc1ccc(-c2c(C)nn3c(N)c(-c4ccccc4)cnc23)cc1OC,inactive
14,CCCNC(=O)C[C@@H]1CC[C@@H]2[C@H](COc3ccc(NC(=O)Nc4ccccc4F)cc3C(=O)N2C)O1,inactive
15,COc1cccc(-c2ccc3c(c2)O[C@H](CN(C)C(=O)C2CCOCC2)[C@H](C)CN([C@@H](C)CO)S3(=O)=O)c1,inactive
16,C[C@H](CO)N1C[C@H](C)[C@H](CN(C)CC2CCCCC2)OCCCC[C@H](C)Oc2ccc(NC(=O)Nc3cccc4ccccc34)cc2C1=O,inactive
17,CN1C(=O)c2cc(NC(=O)c3cccc(F)c3)ccc2OC[C@H]2O[C@@H](CC(=O)NC3CCC3)CC[C@H]21,inactive
18,CN1C(=O)c2cc(NC(=O)c3cccc(F)c3)ccc2OC[C@@H]2O[C@H](CC(=O)O)CC[C@H]21,inactive
19,CN1C(=O)c2cc(NC(=O)Cc3ccccc3)ccc2OC[C@@H]2O[C@@H](CC(=O)NCc3ccc(Cl)cc3)CC[C@H]21,inactive
20,CNC(=O)C[C@H]1CC[C@H]2[C@H](COc3ccc(NC(=O)c4cccc(OC)c4)cc3C(=O)N2C)O1,inactive
21,CCC(=O)N1[C@H](CO)[C@@H](c2ccccc2)[C@@H]1CN(CC)C(=O)c1cccc(F)c1,inactive

row,Compound,outcome
1,C[C@H]1CN([C@@H](C)CO)C(=O)c2cc(-c3ccc(C#N)cc3)cnc2O[C@H]1CN(C)C(=O)Nc1ccc(C(F)(F)F)cc1,inactive
2,COCCN(C[C@H]1[C@H](c2ccccc2)[C@@H](CO)N1C(=O)C1CCC1)C(C)=O,inactive
3,CNC(=O)C[C@H]1CC[C@@H]2[C@H](COc3ccc(NC(=O)NC(C)C)cc3C(=O)N2C)O1,inactive
4,COc1ccc(N2CCc3c(C)nc4c(OC)cc(OC)cc4c32)c(OC)c1,inactive
5,COc1ccccc1C#Cc1ccc2c(c1)O[C@H](CN(C)Cc1cccnc1)[C@H](C)CN([C@@H](C)CO)S2(=O)=O,inactive
6,COCC(=O)Nc1ccc2c(c1)C(=O)N(C)[C@@H]1CC[C@H](CC(=O)NC3CCCC3)O[C@H]1CO2,inactive
7,CC(C)NC(=O)Nc1ccc2c(c1)C(=O)N(C)[C@@H]1CC[C@H](CC(=O)NCC(F)(F)F)O[C@H]1CO2,inactive
8,CN1C(=O)c2cc(NC(=O)c3cccs3)ccc2OC[C@H]2O[C@H](CC(=O)NCC(F)(F)F)CC[C@H]21,inactive
9,COc1cccc(C(=O)Nc2ccc3c(c2)C(=O)N(C)[C@@H]2CC[C@H](CC(=O)NCc4ccc(F)cc4)O[C@@H]2CO3)c1,inactive
10,COc1cccc(CNC(=O)C[C@H]2CC[C@@H]3[C@H](COc4ccc(NC(C)=O)cc4C(=O)N3C)O2)c1,inactive
11,CNC(=O)C[C@@H]1CC[C@H]2[C@@H](COc3ccc(NC(=O)c4cccc(OC)c4)cc3C(=O)N2C)O1,inactive
12,CCC(=O)Nc1ccc2c(c1)C(=O)N(C)[C@@H]1CC[C@H](CC(=O)Nc3cccc(OC)c3)O[C@@H]1CO2,inactive
13,COCCN(C[C@@H]1[C@H](c2ccccc2)[C@@H](CO)N1C(=O)C1CCC1)C(C)=O,inactive
14,Cc1nn(C)cc1NC(=O)C[C@H]1CC[C@@H]2[C@H](COc3ccc(NC(=O)Nc4cccc(Cl)c4)cc3C(=O)N2C)O1,inactive
15,COc1cccc(-c2nn(-c3ccccc3)cc2CO)c1,inactive
16,O=C(Nc1ccc(Cl)cc1)N1C[C@H]2[C@@H](c3ccccc31)[C@H](CO)N2CC1CCCCC1,inactive
17,COc1cccc(S(=O)(=O)N(C)C[C@@H]2Oc3cc(C4=CCCC4)ccc3S(=O)(=O)N([C@H](C)CO)C[C@@H]2C)c1,inactive
18,COCC(=O)Nc1ccc2c(c1)C(=O)N(C)[C@@H]1CC[C@@H](CC(=O)NCc3ccc(OC)cc3)O[C@H]1CO2,inactive
19,CN1C[C@@H]2[C@H](c3ccccc31)[C@@H](CO)N2C(=O)Nc1ccccc1,inactive
20,CCC(=O)N1[C@@H](CO)[C@H](c2ccccc2)[C@@H]1CN(C(C)C)S(C)(=O)=O,inactive
21,CCCCC(=O)OCC(=O)c1[nH]c(C)c(C(=O)OCC)c1C,inactive
